Laboratory results taken from PubChem BioAssay (EPA / NIEHS).
Active and inactive are the calls of the source. How the source made its calls: active means hit-call score of the fitted dose curve at least 0.9, where 1 is the maximum; inactive means score below 0.9.

How the values were obtained:
[1] = read-out: Thrombomodulin, THBD (gene 7056); assay: BSK_CASM3C_Thrombomodulin: BioMAP Diversity Plus: CASM3C Assay for Thrombomodulin Biomarker Activity (AID 2283051); settings: primary human coronary artery smooth muscle cells; actives raise or lower the signal;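 further: thrombomodulin protein level measured by ELISA 24 h after dosing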
[2] = read-out: Tissue Factor, F3 (gene 2152); assay: BSK_CASM3C_TissueFactor: BioMAP Diversity Plus: CASM3C Assay for Tissue Factor Biomarker Activity (AID 2283052); settings: primary human coronary artery smooth muscle cells; actives raise or lower the signal;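 further: cell surface tissue factor protein level read by ELISA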
[3] = read-out: Interferon-gamma inducible Protein 10 (IP10), CXCL10 (gene 3627); assay: BSK_hDFCGF_IP10: BioMAP Diversity Plus: hDFCGF Assay for Interferon-gamma inducible Protein 10 (IP10) Biomarker Activity (AID 2283053); settings: primary human foreskin fibroblasts; actives raise or lower the signal
Method in brief: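 IP-10 levels, quantified by ELISA, are taken from human foreskin fibroblast cultures 24 h after chemical treatment, with DMSO serving as negative control and baseline for bidirectional analysis.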

[4] = read-out: Urokinase-type plasminogen activator receptor (uPAR), PLAUR (gene 5329); assay: BSK_CASM3C_uPAR: BioMAP Diversity Plus: CASM3C Assay for Urokinase-type plasminogen activator receptor (uPAR) Biomarker Activity (AID 2283054); settings: primary human coronary artery smooth muscle cells; actives raise or lower the signal;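 further: cell-surface uPAR protein level quantified by ELISA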
[5] = read-out: Vascular cell adhesion molecule 1 (VCAM1), VCAM1 (gene 7412); assay: BSK_CASM3C_VCAM1: BioMAP Diversity Plus: CASM3C Assay for Vascular cell adhesion molecule 1 (VCAM1) Biomarker Activity (AID 2283055); settings: primary human coronary artery smooth muscle cells; actives raise or lower the signal;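 further: VCAM-1 protein level quantified by ELISA on the cells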
[6] = read-out: Collagen III, COL3A1 (gene 1281); assay: BSK_hDFCGF_CollagenIII: BioMAP Diversity Plus: hDFCGF Assay for Collagen III Biomarker Activity (AID 2283056); settings: primary human foreskin fibroblasts; actives raise or lower the signal
Method in brief: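 ELISA read-out of collagen III from human skin fibroblast cultures sampled 24 h post-dosing. Values were derived by bidirectional fitting relative to the DMSO vehicle control.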

[7] = read-out: Epidermal growth factor receptor (EGFR), EGFR (gene 1956); assay: BSK_hDFCGF_EGFR: BioMAP Diversity Plus: hDFCGF Assay for Epidermal growth factor receptor (EGFR) Biomarker Activity (AID 2283057); settings: primary human foreskin fibroblasts; actives raise or lower the signal
Method in brief: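 Measured by ELISA: EGFR levels on primary human foreskin fibroblasts 24 h after chemical treatment, analysed relative to DMSO with bidirectional fitting.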

[8] = read-out: Interleukin-8 (IL8), CXCL8 (gene 3576); assay: BSK_hDFCGF_IL8: BioMAP Diversity Plus: hDFCGF Assay for Interleukin-8 (IL8) Biomarker Activity (AID 2283058); settings: primary human foreskin fibroblasts; actives raise or lower the signal
Method in brief: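 Cells used are human skin primary fibroblasts. Chemical is added, cultures run 24 h, then IL-8 is quantified by ELISA, and gain or loss versus DMSO control is fitted in both directions.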

[9] = BSK_hDFCGF_Proliferation: Cell Proliferation Assessment in the BioMAP Diversity Plus: hDFCGF Assay (AID 2283059); settings: primary human foreskin fibroblasts;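 further: curves fitted for both rise and fall of signal versus DMSO baseline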
Method in brief: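 Total protein read at 560 nm after 0.1% SRB staining of TCA-fixed human skin fibroblasts, […]. Activity is fitted in both directions relative to DMSO as baseline.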

[10] = read-out: Macrophage colony-stimulating factor (MCSF), CSF1 (gene 1435); assay: BSK_hDFCGF_MCSF: BioMAP Diversity Plus: hDFCGF Assay for Macrophage colony-stimulating factor (MCSF) Biomarker Activity (AID 2283060); settings: primary human foreskin fibroblasts; actives raise or lower the signal
Method in brief: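 Primary human foreskin fibroblasts dosed with chemical; 24 h later, M-CSF quantified by ELISA; curves fitted in both directions vs DMSO negative control.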

[11] = BSK_hDFCGF_SRB: Viability Assessment in the BioMAP Diversity Plus: hDFCGF Assay (AID 2283061); settings: primary human foreskin fibroblasts;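 further: cells exposed to compound for 24 h before the read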
Method in brief: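 Readout is SRB absorbance at 560 nm, reflecting total protein in parallel cultures of human foreskin fibroblasts harvested 24 h after chemical dosing. Activity was fitted bidirectionally relative to DMSO.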

[12] = read-out: TIMP metallopeptidase inhibitor 1 (TIMP1), TIMP1 (gene 7076); assay: BSK_hDFCGF_TIMP1: BioMAP Diversity Plus: hDFCGF Assay for TIMP metallopeptidase inhibitor 1 (TIMP1) Biomarker Activity (AID 2283062); settings: primary human foreskin fibroblasts; actives raise or lower the signal
Method in brief: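 Human skin fibroblasts (primary), hDFCGF system; compound exposure 24 h; TIMP-1 by ELISA; bidirectional fit vs DMSO negative control; overt cytotoxicity by SRB in parallel wells.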

[13] = read-out: Monokine induced gamma interferon (MIG), CXCL9 (gene 4283); assay: BSK_hDFCGF_MIG: BioMAP Diversity Plus: hDFCGF Assay for Monokine induced gamma interferon (MIG) Biomarker Activity (AID 2283063); settings: primary human foreskin fibroblasts; actives raise or lower the signal
Method in brief: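 Chemicals were added to primary human foreskin fibroblast cultures, which were sampled 24 h later. MIG levels were then quantified by ELISA and responses fitted in both directions relative to DMSO.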

[14] = read-out: Vascular cell adhesion molecule 1 (VCAM1), VCAM1 (gene 7412); assay: BSK_hDFCGF_VCAM1: BioMAP Diversity Plus: hDFCGF Assay for Vascular cell adhesion molecule 1 (VCAM1) Biomarker Activity (AID 2283065); settings: primary human foreskin fibroblasts; actives raise or lower the signal;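 on AC50: VCAM-1 protein level quantified by ELISA after 24 h chemical exposure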
Method in brief: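 Human foreskin fibroblast primary cells, chemical exposure 24 h; VCAM-1 by ELISA; bidirectional fit, DMSO = negative control/baseline.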

[15] = read-out: Plasminogen activator inhibitor-1 (PAI1), SERPINE1 (gene 5054); assay: BSK_hDFCGF_PAI1: BioMAP Diversity Plus: hDFCGF Assay for Plasminogen activator inhibitor-1 (PAI1) Biomarker Activity (AID 2283066); settings: primary human foreskin fibroblasts; actives raise or lower the signal
Method in brief: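 PAI-1 levels, determined by ELISA, served as the endpoint in human foreskin fibroblast cultures exposed to compound for 24 h, with DMSO as baseline.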

[16] = read-out: Intercellular Adhesion Molecule 1 (ICAM1), ICAM1 (gene 3383); assay: BSK_KF3CT_ICAM1: BioMAP Diversity Plus: KF3CT Assay for Intercellular Adhesion Molecule 1 (ICAM1) Biomarker Activity (AID 2283067); settings: primary human keratinocytes with fibroblasts; actives raise or lower the signal
Method in brief: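 ICAM-1 levels are measured by ELISA 24 h after dosing a primary human co-culture of keratinocytes and foreskin fibroblasts. Activity in either direction is fitted relative to DMSO vehicle.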

[17] = read-out: Interferon-gamma inducible Protein 10 (IP10), CXCL10 (gene 3627); assay: BSK_KF3CT_IP10: BioMAP Diversity Plus: KF3CT Assay for Interferon-gamma inducible Protein 10 (IP10) Biomarker Activity (AID 2283068); settings: primary human keratinocytes with fibroblasts; actives raise or lower the signal
Method in brief: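 Human keratinocyte plus foreskin fibroblast primary co-culture exposed to test chemical for 24 h; IP-10 measured by ELISA. Concentration-response fitted bidirectionally against DMSO control as baseline.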

[18] = BSK_KF3CT_SRB: Viability Assessment in the BioMAP Diversity Plus: KF3CT Assay (AID 2283069); settings: primary human keratinocytes with fibroblasts;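 further: total protein by sulforhodamine B staining as a cytotoxicity measure; read 24 h after compound addition; fitted for both signal gain and loss against DMSO baseline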
Method in brief: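 Keratinocytes co-cultured with foreskin fibroblasts (human primary); chemical added, 24 h; fix 10% TCA, stain 0.1% SRB, A560. Bidirectional fit vs DMSO.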

[19] = read-out: Interleukin-1 alpha (IL1a), IL1A (gene 3552); assay: BSK_KF3CT_IL1a: BioMAP Diversity Plus: KF3CT Assay for Interleukin-1 alpha (IL1a) Biomarker Activity (AID 2283070); settings: primary human keratinocytes with fibroblasts; actives raise or lower the signal
Method in brief: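 Chemicals were dosed onto co-cultured human keratinocytes and foreskin fibroblasts, IL-1a was quantified by ELISA at 24 h, and activity was fitted in both directions relative to DMSO controls.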

Measured: AC50

CCOC(=O)CC(SP(=O)(OC)OC)C(=O)OCC (configuration not stated)
inactive: [1] | [2] | [3] | [4] | [5] | [6] | [7] | [8] | [9] | [10] | [11] | [12] | [13] | [15] | [16] | [17] | [18] | [19]
active: [14] 10.8 µM

CCC(CC)Nc1c([N+](=O)[O-])cc(C)c(C)c1[N+](=O)[O-]
inactive: [2] | [4] | [5] | [6] | [7] | [8] | [11] | [12] | [15] | [16] | [18] | [19]
active: [1] 16.3 µM | [3] 20 µM | [9] 29.2 µM | [10] 13.5 µM | [13] 11.8 µM | [14] 11.9 µM | [17] 13.8 µM

Cc1nn(-c2cc(NS(C)(=O)=O)c(Cl)cc2Cl)c(=O)n1C(F)F
inactive: [1] | [2] | [3] | [4] | [5] | [6] | [7] | [8] | [9] | [10] | [11] | [12] | [13] | [14] | [15] | [16] | [17] | [18] | [19]

CC1=NNC(=O)N(/N=C/c2cccnc2)C1
inactive: [1] | [2] | [3] | [4] | [5] | [6] | [7] | [8] | [9] | [10] | [11] | [12] | [13] | [14] | [15] | [16] | [17] | [18] | [19]

Cc1ccn2nc(S(=O)(=O)Nc3c(F)cccc3F)nc2n1
inactive: [1] | [2] | [3] | [4] | [5] | [6] | [7] | [8] | [9] | [10] | [11] | [12] | [13] | [14] | [15] | [16] | [17] | [18] | [19]

CSc1nnc(C(C)(C)C)c(=O)n1N
active: [3] 12.7 µM | [4] 1.32 µM | [6] 3.97 µM | [12] 30.4 µM
inactive: [1] | [2] | [5] | [7] | [8] | [9] | [10] | [11] | [13] | [14] | [15] | [16] | [17] | [18] | [19]

CC(C)=CC1C(C(=O)OCN2C(=O)C3=C(CCCC3)C2=O)C1(C)C (configuration not stated)
inactive: [1] | [2] | [4] | [7] | [8] | [12] | [16] | [17] | [18] | [19]
active: [3] 30.1 µM | [5] 13.6 µM | [6] 20 µM | [9] 15.5 µM | [10] 27.6 µM | [11] 30.7 µM | [13] 33.5 µM | [14] 25.8 µM | [15] 30.7 µM

C#CC(C)(C)NC(=O)c1cc(Cl)cc(Cl)c1
active: [3] 4.25 µM | [6] 2.72 µM
inactive: [1] | [2] | [4] | [5] | [7] | [8] | [9] | [10] | [11] | [12] | [13] | [14] | [15] | [16] | [17] | [18] | [19]

O=C(O)c1cc(Oc2ccc(C(F)(F)F)cc2Cl)ccc1[N+](=O)[O-]
inactive: [1] | [2] | [3] | [4] | [5] | [6] | [7] | [8] | [9] | [10] | [11] | [12] | [13] | [14] | [15] | [16] | [17] | [18] | [19]

S=C1NCCN1
inactive: [1] | [2] | [3] | [4] | [5] | [6] | [7] | [8] | [9] | [10] | [11] | [12] | [13] | [14] | [15] | [16] | [17] | [18] | [19]

CCC(=O)Nc1ccc(Cl)c(Cl)c1
inactive: [1] | [2] | [3] | [4] | [5] | [6] | [7] | [8] | [9] | [10] | [11] | [12] | [13] | [14] | [15] | [16] | [17] | [18] | [19]

C[N+]1(C)CCCCC1
inactive: [1] | [2] | [3] | [4] | [5] | [6] | [7] | [8] | [9] | [10] | [11] | [12] | [13] | [14] | [15] | [16] | [17] | [18] | [19]

O=c1ccc(=O)[nH][nH]1
inactive: [1] | [2] | [3] | [4] | [5] | [6] | [7] | [8] | [9] | [10] | [11] | [12] | [13] | [14] | [15] | [16] | [17] | [18] | [19]
